Source: PubChem BioAssay (several laboratories)
GDH-TPI counter-1 = GDH-TPI coupling enzyme inhibitors, primary screen, artefact control for M. tuberculosis FBA inhibitor project, biochemical, absorbance, full deck. GDH-TPI coupled enzyme counterscreen, NADH absorbance. hit rate 1.2% among 360,000. inhibition, % at 4.8 µM. AID 588335, 2011; in the data active means inhibition above about 30%
PrP 5UTR inh = inhibition of PrP 5' UTR reporter expression. cell-based PrP 5' UTR mRNA reporter, plate reader. inhibition, % (no concentration beside the values). hit rate 0.35% among 340,000; in the data active means inhibition above about 52%
Y pestis TopoI = Yersinia pestis topoisomerase I inhibitors, primary screen, biochemical, cleavage product accumulation, plate reader, single point | Y. pestis Topo-I cleavage product accumulation | AID 504884, 2011 | activity, % at 10 µM | hit rate 0.064% among 360,000 | DNA topoisomerase I (Yersinia pestis CO92); in the data active means activity above about 50%, passing the limit was not always enough
PrPC TRFRET = inhibitors of human cell surface prion protein PrPC, primary screen, cell-based, TR-FRET. AID 720596, 2013. hit rate 0.43% among 370,000. inhibition, % at 13.8 µM. TR-FRET read-out. Major prion protein (Homo sapiens), P04156; in the data active means inhibition above about 24%
FBA Mtb inh = Mtb FBA enzyme inhibitors, primary screen, biochemical, fluorescence, strain H37Rv; Fructose-bisphosphate aldolase (Mycobacterium tuberculosis (strain ATCC 25618 / H37Rv)), …; hit rate 2.3% among 360,000; purified M. tuberculosis FBA, fluorescence read-out; inhibition, % at 1 µM
Target sequence (P9WQA3 whole entry, looked up): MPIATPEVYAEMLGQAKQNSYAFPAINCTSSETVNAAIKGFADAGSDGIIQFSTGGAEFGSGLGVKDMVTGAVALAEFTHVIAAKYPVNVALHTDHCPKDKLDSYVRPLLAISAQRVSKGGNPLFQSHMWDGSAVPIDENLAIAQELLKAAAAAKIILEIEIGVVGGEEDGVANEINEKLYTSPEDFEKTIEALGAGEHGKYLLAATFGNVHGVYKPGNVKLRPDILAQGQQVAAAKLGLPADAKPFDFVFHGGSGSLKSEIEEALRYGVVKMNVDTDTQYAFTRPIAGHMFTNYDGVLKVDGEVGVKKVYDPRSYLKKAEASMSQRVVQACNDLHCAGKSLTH
Mtb hypoxia inh = PubChem AID 1159583; fluorescence inhibition, % (test concentration not listed); hit rate 0.1% among 300,000; M. tuberculosis hypoxia-regulated fluorescent reporter, fluorescence; in the data active means fluorescence inhibition mostly above about 23%, no sharp cut-off; inactive means mostly below about 17%
Mtb FBA inh conf = M. tuberculosis aldolase blockers, biochemical, fluorescence, strain H37Rv, confirmation | shares compounds with FBA Mtb inh | purified M. tuberculosis FBA, fluorescence read-out | inhibition, % at 1 µM | hit rate 78% among 5,600 | AID 651616, 2012
GDH-TPI counter-2 = GDH-TPI coupling enzyme inhibitors, artefact control for M. tuberculosis FBA inhibitor project, biochemical, fluorescence, high throughput; shares compounds with FBA Mtb inh; hit rate 81% among 5,600; AID 652141, 2013; inhibition, % at 1 µM; GDH-TPI coupled enzyme counterscreen; in the data active means inhibition above about 10%
Of the large screens only hits and unclear results are named; the others gave an inactive call (follow-up assays come after a bar, where shown). Only some compounds are listed: those with a hit (about 3.8% of all), similar ones and a draw of the others. Unless noted, no stated cut-off is given here; in the data, active means inhibition above about 27%; inactive means the rest.

Cc1cccc(Oc2nc3ccccn3c(=O)c2/C=C(\C#N)C(=O)NC2CCS(=O)(=O)C2)c1C (stereo unspecified)	FBA Mtb inh 51 | Mtb FBA inh conf 107 | GDH-TPI counter-2 80
CC1CN(C(C)CO)C(=O)c2cc(NS(C)(=O)=O)ccc2OC1CN(C)C(=O)Nc1ccc(F)cc1 (stereo unspecified)	none (no result: GDH-TPI counter-1, PrP 5UTR inh, Y pestis TopoI, PrPC TRFRET, FBA Mtb inh)
Cc1nn(C)cc1C=Nn1nnnc1N	none (no result: GDH-TPI counter-1, PrP 5UTR inh, Y pestis TopoI, PrPC TRFRET, FBA Mtb inh)
CNC(=O)c1cccn(Cc2ccc(C(F)(F)F)cc2)c1=O	FBA Mtb inh 29 | Mtb FBA inh conf 68 | GDH-TPI counter-2 43
CCOC(=O)c1c(NC(C)=O)sc(C(C)=NNc2ccc(C(=O)O)cc2)c1C	none (no result: GDH-TPI counter-1, PrP 5UTR inh, Y pestis TopoI, PrPC TRFRET, FBA Mtb inh)
Cc1ccc2nc(-c3ccc(NC(=S)NCC(C)(C)CN(C)C)cc3)sc2c1	FBA Mtb inh 77 | Mtb FBA inh conf 69 | GDH-TPI counter-2 53
CN(C)S(=O)(=O)c1cccc(NC(=O)c2cc(-c3cccs3)nc3ccccc23)c1	FBA Mtb inh 27.8 | Mtb FBA inh conf 126.3 | GDH-TPI counter-2 102.7
CC(=NNC(=O)c1ccccc1C)c1ccc(N2CCOCC2)cc1	none (no result: GDH-TPI counter-1, PrP 5UTR inh, Y pestis TopoI, PrPC TRFRET, FBA Mtb inh)
Cc1cc(N=Cc2c(O)n(-c3ccc4c(c3)OCO4)c(=O)c3ccccc23)ccn1	FBA Mtb inh 38.1 | Mtb FBA inh conf active | GDH-TPI counter-2 active
COc1ccc(NC(=O)C(Sc2ccccc2)c2ccccc2)c(OC)c1 (stereo unspecified)	FBA Mtb inh 72.4 (no result: Mtb hypoxia inh) | Mtb FBA inh conf 44.6 | GDH-TPI counter-2 33.4
CC(=O)C1=CN(CC2CCCCC2)CCC1=O	none
CCOC(=O)c1[nH]c2ccc(OC)cc2c1NC(=O)c1ccccc1C(=O)O	FBA Mtb inh 30 | Mtb FBA inh conf 31 | GDH-TPI counter-2 31
C/C=C(/C)C(=O)O[C@@H]1c2c(ccc3ccc(=O)oc23)OC(C)(C)[C@@H]1OC(=O)/C(C)=C\C	none
O=C(CN1C(=O)c2cccc3cccc(c23)C1=O)NCCCO	FBA Mtb inh 52 | Mtb FBA inh conf inactive | GDH-TPI counter-2 24
Cc1ccc(C23CC4CC(CC(C(N)=O)(C4)C2)C3)cc1	none
Cc1cc(OCC(=O)NC(Cc2ccc(Cl)cc2)C(=O)O)c2c(C)c(C)c(=O)oc2c1 (stereo unspecified)	FBA Mtb inh 60 (no result: Mtb hypoxia inh) | Mtb FBA inh conf 186 | GDH-TPI counter-2 143
Cc1cc2nc(-c3ccc(SCC(=O)N4CCOCC4)nc3)[nH]c2cc1C	GDH-TPI counter-1 31, FBA Mtb inh 54 | Mtb FBA inh conf 57 | GDH-TPI counter-2 50
O=C(COc1ccc2ccc(=O)oc2c1)NC1CCS(=O)(=O)C1 (stereo unspecified)	none (no result: PrP 5UTR inh)
Cc1ccnc(NC(=O)c2cc(S(=O)(=O)N3CCCCC3)ccc2Cl)c1	FBA Mtb inh 37.6 | Mtb FBA inh conf 92.4 | GDH-TPI counter-2 83.8
CC(=O)Nc1cc(-c2cccc(C)c2)cn2c(-c3ccc(S(C)(=O)=O)cc3)cnc12	FBA Mtb inh 35 (no result: PrP 5UTR inh, Mtb hypoxia inh) | Mtb FBA inh conf inactive | GDH-TPI counter-2 inactive
Cc1nc2c(c(=O)c3ccccc3n2C)c(=O)n1C1CCCCCC1	FBA Mtb inh 37 | Mtb FBA inh conf 45 | GDH-TPI counter-2 46
COCCNc1nnc(SC(C)C(=O)Nc2c(C)n(C)n(-c3ccccc3)c2=O)s1 (stereo unspecified)	none
NC(=O)c1cccn(Cc2ccc(C(F)(F)F)cc2)c1=O	FBA Mtb inh 52 | Mtb FBA inh conf 96 | GDH-TPI counter-2 72
Nc1nnc(CC(=O)NN=Cc2ccc(-c3ccccc3Cl)o2)s1	none (no result: GDH-TPI counter-1, PrP 5UTR inh, Y pestis TopoI, PrPC TRFRET, FBA Mtb inh)
O=c1nc2c(-c3ccccc3F)n[nH]n2c2ccccc12	FBA Mtb inh 48.8 | Mtb FBA inh conf 77.1 | GDH-TPI counter-2 56.8
C#CCOCCOCCOCCNc1nc(N2CCN(C(=O)C(CCCCN)n3cc(C(N)CC(C)C)nn3)CC2)nc(N2CCN(C(=O)C(C(C)CC)n3cc(C(N)Cc4ccc(O)cc4)nn3)CC2)n1 (stereo unspecified)	none (no result: GDH-TPI counter-1, PrP 5UTR inh, Y pestis TopoI, PrPC TRFRET, FBA Mtb inh)
Cc1nc(SCC(=O)N2CCN(c3ccccc3)CC2)c2oc3ccccc3c2n1	FBA Mtb inh 31 (no result: Mtb hypoxia inh) | Mtb FBA inh conf active | GDH-TPI counter-2 active
CCC(C)(C)NC(=S)Nc1ccc(-c2nc3ccc(C)cc3s2)cc1	FBA Mtb inh 92 | Mtb FBA inh conf inactive | GDH-TPI counter-2 inactive
CCOc1ccc(C(=O)NCC(=O)OCc2csc(-c3ccccc3)n2)cc1	FBA Mtb inh 28.6 | Mtb FBA inh conf 193.8 | GDH-TPI counter-2 165.9
COc1ccc2cc(C(=O)NCc3ccco3)c(=O)oc2c1	GDH-TPI counter-1 33, FBA Mtb inh 46 | Mtb FBA inh conf 35 | GDH-TPI counter-2 26
Cc1cccc(Oc2nc3ccccn3c(=O)c2/C=C(\C#N)C(=O)NC2CCS(=O)(=O)C2)c1 (stereo unspecified)	none
COc1ccc(Nc2nc(OC)nc(OC)n2)cc1	none
CC(Oc1cc2oc(=O)cc(-c3ccccc3)c2cc1Cl)C(=O)NCC1CCC(C(=O)O)CC1 (stereo unspecified)	none (no result: Mtb hypoxia inh)
Cc1ccc2nc(-c3ccc(S(=O)(=O)N4CCCCC4)cc3)cn2c1	FBA Mtb inh 53 | Mtb FBA inh conf 45 | GDH-TPI counter-2 39
N=c1c(C(=O)NCc2ccccc2)cc2c(=O)n3ccccc3nc2n1CCCN1CCOCC1	FBA Mtb inh 79 (no result: Mtb hypoxia inh) | Mtb FBA inh conf inactive | GDH-TPI counter-2 inactive
CCN(C(=O)COC(=O)c1oc2ccc(OC)cc2c1C)C1CCCCC1	FBA Mtb inh 30 | Mtb FBA inh conf 103 | GDH-TPI counter-2 78
NC(=O)C(=NO)c1ccccc1	none (no result: GDH-TPI counter-1, PrP 5UTR inh, Y pestis TopoI, PrPC TRFRET, FBA Mtb inh)
C#CCNC(=O)C1=CC(C)C(CCCO)C(OCC)O1 (stereo unspecified)	none (no result: GDH-TPI counter-1, PrP 5UTR inh, Y pestis TopoI, PrPC TRFRET, FBA Mtb inh)
CCNC(=S)Nc1cccc(NC(=O)c2ccccc2O)c1	FBA Mtb inh 37 | Mtb FBA inh conf inactive | GDH-TPI counter-2 inactive
O=C1C=C(c2ccc(Oc3ccccc3)cc2)CC(c2ccc(F)cc2)C1 (stereo unspecified)	none (no result: GDH-TPI counter-1, PrP 5UTR inh, Y pestis TopoI, PrPC TRFRET, FBA Mtb inh)
CCN(C(=O)c1coc(=O)c(Br)c1)c1ccc2c(c1)OCO2	FBA Mtb inh 80 | Mtb FBA inh conf active | GDH-TPI counter-2 183
CN(CCOc1ccc(Cl)cc1)C(=O)c1cc(-c2ccco2)nc2ccccc12	FBA Mtb inh 36.5 | Mtb FBA inh conf 173.9 | GDH-TPI counter-2 127.2
Cc1ccc(S(=O)(=O)c2cc3c(=O)n4ccccc4nc3n(CC3CCCO3)c2=N)cc1C (stereo unspecified)	FBA Mtb inh 37 | Mtb FBA inh conf 92 | GDH-TPI counter-2 63
